Positions count from the first letter of the chain named. In all, about 16,000 sequences were measured (“ka relative to ugcaugu”: median about 0.096, highest 2% from about 0.35 on). This is one part of a sample in which the highest values are shown more often than they occur.

First the molecules themselves.
B1: GCUACCU (DNA:RNA)
RNA: GGGAGACCGGAAUUCAGAUUGUCCGCUACCUUUAAAUCCCGUCGUAGCCACCA
DNA 1: CAATCTGAATTCCGGTCTCCC
DNA 2: TGGTGGCTACGACGGGATT
B2: CCGCCGU (DNA:RNA)
RNA: B1 RNA with G25C, U27G, A28C, C30G
DNA 1: CAATCTGAATTCCGGTCTCCC
DNA 2: TGGTGGCTACGACGGGATT
B3: AUGCGAA (DNA:RNA)
RNA: GGGAGACCGGAAUUCAGAUUGUCCAUGCGAAUUAAAUCCCGUCGUAGCCACCA
DNA 1: CAATCTGAATTCCGGTCTCCC
DNA 2: TGGTGGCTACGACGGGATT
B4: CUGUCGA (DNA:RNA)
RNA: B3 RNA with A25C, C28U, G29C, A30G
DNA 1: CAATCTGAATTCCGGTCTCCC
DNA 2: TGGTGGCTACGACGGGATT
B5: AAGGGCC (DNA:RNA)
RNA: B3 RNA with U26A, C28G, A30C, A31C
DNA 1: CAATCTGAATTCCGGTCTCCC
DNA 2: TGGTGGCTACGACGGGATT
B6: CUCUACC (DNA:RNA)
RNA: B3 RNA with A25C, G27C, C28U, G29A, A30C, A31C
DNA 1: CAATCTGAATTCCGGTCTCCC
DNA 2: TGGTGGCTACGACGGGATT
B7: UAGCGCA (DNA:RNA)
RNA: B3 RNA with A25U, U26A, A30C
DNA 1: CAATCTGAATTCCGGTCTCCC
DNA 2: TGGTGGCTACGACGGGATT
B8: GUCCUCG (DNA:RNA)
RNA: B3 RNA with A25G, G27C, G29U, A30C, A31G
DNA 1: CAATCTGAATTCCGGTCTCCC
DNA 2: TGGTGGCTACGACGGGATT
B9: GUUAUGA (DNA:RNA)
RNA: B1 RNA with C26U, C29U, C30G, U31A
DNA 1: CAATCTGAATTCCGGTCTCCC
DNA 2: TGGTGGCTACGACGGGATT
B10: UCGUAUG (DNA:RNA)
RNA: B3 RNA with A25U, U26C, C28U, G29A, A30U, A31G
DNA 1: CAATCTGAATTCCGGTCTCCC
DNA 2: TGGTGGCTACGACGGGATT
B11: GGUAUGA (DNA:RNA)
RNA: B1 RNA with C26G, C29U, C30G, U31A
DNA 1: CAATCTGAATTCCGGTCTCCC
DNA 2: TGGTGGCTACGACGGGATT
B12: UCGUCCG (DNA:RNA)
RNA: B1 RNA with G25U, U27G, A28U, U31G
DNA 1: CAATCTGAATTCCGGTCTCCC
DNA 2: TGGTGGCTACGACGGGATT
B13: CGUAUGA (DNA:RNA)
RNA: B1 RNA with G25C, C26G, C29U, C30G, U31A
DNA 1: CAATCTGAATTCCGGTCTCCC
DNA 2: TGGTGGCTACGACGGGATT
B14: UAGUCAA (DNA:RNA)
RNA: B3 RNA with A25U, U26A, C28U, G29C
DNA 1: CAATCTGAATTCCGGTCTCCC
DNA 2: TGGTGGCTACGACGGGATT
B15: GUUGUUC (DNA:RNA)
RNA: B1 RNA with C26U, A28G, C29U, C30U, U31C
DNA 1: CAATCTGAATTCCGGTCTCCC
DNA 2: TGGTGGCTACGACGGGATT
B16: CGAAUCG (DNA:RNA)
RNA: B1 RNA with G25C, C26G, U27A, C29U, U31G
DNA 1: CAATCTGAATTCCGGTCTCCC
DNA 2: TGGTGGCTACGACGGGATT
B17: UGAACCG (DNA:RNA)
RNA: B1 RNA with G25U, C26G, U27A, U31G
DNA 1: CAATCTGAATTCCGGTCTCCC
DNA 2: TGGTGGCTACGACGGGATT
B18: UGAAUCG (DNA:RNA)
RNA: B1 RNA with G25U, C26G, U27A, C29U, U31G
DNA 1: CAATCTGAATTCCGGTCTCCC
DNA 2: TGGTGGCTACGACGGGATT
B19: GAAUCGU (DNA:RNA)
RNA: B1 RNA with C26A, U27A, A28U, C30G
DNA 1: CAATCTGAATTCCGGTCTCCC
DNA 2: TGGTGGCTACGACGGGATT
B20: GGAUCGC (DNA:RNA)
RNA: B1 RNA with C26G, U27A, A28U, C30G, U31C
DNA 1: CAATCTGAATTCCGGTCTCCC
DNA 2: TGGTGGCTACGACGGGATT
B21: GAAAUCG (DNA:RNA)
RNA: B1 RNA with C26A, U27A, C29U, U31G
DNA 1: CAATCTGAATTCCGGTCTCCC
DNA 2: TGGTGGCTACGACGGGATT
B22: GAAUCCG (DNA:RNA)
RNA: B1 RNA with C26A, U27A, A28U, U31G
DNA 1: CAATCTGAATTCCGGTCTCCC
DNA 2: TGGTGGCTACGACGGGATT
B23: GAACCGU (DNA:RNA)
RNA: B1 RNA with C26A, U27A, A28C, C30G
DNA 1: CAATCTGAATTCCGGTCTCCC
DNA 2: TGGTGGCTACGACGGGATT
B24: UGAAUUG (DNA:RNA)
RNA: B1 RNA with G25U, C26G, U27A, C29U, C30U, U31G
DNA 1: CAATCTGAATTCCGGTCTCCC
DNA 2: TGGTGGCTACGACGGGATT
B25: GAAUUGU (DNA:RNA)
RNA: B1 RNA with C26A, U27A, A28U, C29U, C30G
DNA 1: CAATCTGAATTCCGGTCTCCC
DNA 2: TGGTGGCTACGACGGGATT
B26: GAAUCGC (DNA:RNA)
RNA: B1 RNA with C26A, U27A, A28U, C30G, U31C
DNA 1: CAATCTGAATTCCGGTCTCCC
DNA 2: TGGTGGCTACGACGGGATT
B27: CGAUCGC (DNA:RNA)
RNA: B1 RNA with G25C, C26G, U27A, A28U, C30G, U31C
DNA 1: CAATCTGAATTCCGGTCTCCC
DNA 2: TGGTGGCTACGACGGGATT
B28: UCCCACC (DNA:RNA)
RNA: B1 RNA with G25U, U27C, A28C, C29A, U31C
DNA 1: CAATCTGAATTCCGGTCTCCC
DNA 2: TGGTGGCTACGACGGGATT
B29: GAGACGU (DNA:RNA)
RNA: B1 RNA with C26A, U27G, C30G
DNA 1: CAATCTGAATTCCGGTCTCCC
DNA 2: TGGTGGCTACGACGGGATT
B30: CGUCCCU (DNA:RNA)
RNA: B1 RNA with G25C, C26G, A28C
DNA 1: CAATCTGAATTCCGGTCTCCC
DNA 2: TGGTGGCTACGACGGGATT
B31: ACGGCGC (DNA:RNA)
RNA: B3 RNA with U26C, C28G, G29C, A30G, A31C
DNA 1: CAATCTGAATTCCGGTCTCCC
DNA 2: TGGTGGCTACGACGGGATT

The target in the experiment is T1, RBFOX1 RRM RbFoxmut (Fox-RRM*) (Homo sapiens, UniProt Q9NWB1 109-208, R118D;E147R;N151S;E152T).
T1 sequence: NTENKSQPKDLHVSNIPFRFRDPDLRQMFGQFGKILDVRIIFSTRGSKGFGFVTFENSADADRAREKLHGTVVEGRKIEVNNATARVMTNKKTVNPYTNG
The experiment can be described thus: EMSA; HiTS-Eq, 1 nM pool, 10 min; buffer printed only for the single-RNA assays: 10 mM Tris pH 7.5, 150 mM NaCl, 3.4 mM EDTA, 0.001% NP-40, 30 C. Particulars: tags: His6 N-terminal (pET28a); label: 5' 32P. The gist of the method:
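Relative association constants, normalised to the cognate motif, were derived by comparing read counts of each RNA species with those of the control reaction. The RNA sequenced was the free fraction, separated by 8% native PAGE after a 10 min equilibration in 50 µL of 1 nM 5′-radiolabelled RNA (7 randomized nucleotides) with increasing concentrations of purified wild-type or mutant RbFox RRM.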
(A gel shift assay detects complexes by their altered migration in electrophoresis.)
For B1, the binding signal was 0.0731 KA relative to UGCAUGU. As for B2, the binding signal was 0.133 KA relative to UGCAUGU. Take B3: the binding signal is 0.131 KA relative to UGCAUGU.

Turning to B4, the binding signal is 0.0775 KA relative to UGCAUGU. B5: the binding signal was 0.148 KA relative to UGCAUGU. Take B6: the binding signal is 0.0729 KA relative to UGCAUGU.

Turning to B7, the binding signal was 0.124 KA relative to UGCAUGU.

Turning to B8, the binding signal was 0.114 KA relative to UGCAUGU. In the case of B9 it was 0.206 KA relative to UGCAUGU; in that of B10, 0.87 KA relative to UGCAUGU. B11: the binding signal was 0.468 KA relative to UGCAUGU. Then B12, with 0.0959 KA relative to UGCAUGU. Turning to B13, the binding signal was 0.258 KA relative to UGCAUGU. On to B14, for which the binding signal is 0.0801 KA relative to UGCAUGU. As for B15, the binding signal was 0.106 KA relative to UGCAUGU. Regarding B16, the binding signal was 0.374 KA relative to UGCAUGU. Consider B17, for which the binding signal is 0.0911 KA relative to UGCAUGU. In the case of B18 it was 0.363 KA relative to UGCAUGU. In the case of B19 it was 0.576 KA relative to UGCAUGU; in that of B20, 0.23 KA relative to UGCAUGU; in that of B21, 0.0585 KA relative to UGCAUGU. In the case of B22 it was 0.219 KA relative to UGCAUGU. With B23, the binding signal is 0.126 KA relative to UGCAUGU. In the case of B24 it was 0.174 KA relative to UGCAUGU. Then B25, with 0.192 KA relative to UGCAUGU; and B26, with 0.512 KA relative to UGCAUGU. In the case of B27 it was 0.0736 KA relative to UGCAUGU. In the case of B28, the binding signal is 0.0864 KA relative to UGCAUGU. Then B29, with 0.0818 KA relative to UGCAUGU. In the case of B30 it was 0.0565 KA relative to UGCAUGU. For B31, the binding signal is 0.119 KA relative to UGCAUGU.

The record behind these values is PMC9911399, “Two distinct binding modes provide the RNA-binding protein RbFox with extraordinary sequence specificity”.
